Some test systems named below: TNNI3K; TRKB; TRPM6; TSSK1B; TSSK3; TTK; TXK.
Holding throughout (settings): concentration: 1 μM, replicates: in singlicate; n = 1
The next test deals with T1, TRKA.
T1 construct: gene NTRK1

The subject of a further test is T2, TRKC.
T2 construct: gene NTRK3

Test [1] has as its system TYK2(JH1domain-catalytic).
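Further: KINOMEscan kinase panel screen.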

Turning to `CN(c1ccc2c(c1)nc(NCc1ccccc1)n2C)c1ccnc(Nc2ccc(CS(C)(=O)=O)cc2)n1.Cl` [GW811603], the “%Inh” value in the test with TNNI3K is 0%; with TRKA, 78%; in the test with TRKB, 77%; with TRKC, 55%; in the test on TRPM6, 0%; in the test on TSSK1B it was 0%. Moreover, the “%Inh” value with TSSK3 is recorded as 37%; with TTK, 16%; with TXK, 78%; in test [1], 40%.

As for `O=C(O)C(F)(F)F.O=c1[nH]ccc2nc(N[C@@H]3CCNC3)nc(Nc3cc(Cl)cc(Cl)c3)c12` [GSK2188764], the “%Inh” value was determined as 39% in the test on TNNI3K; 100% in the test with TRKA; 76% in the test with TRKB; 62% in the test on TRKC; 37% in the test with TRPM6; 75% with TSSK1B. Further, the “%Inh” value with TSSK3 worked out at 85%; with TTK, 87%; in the test with TXK it was 0%; in test [1], 80%.

For the compound `CC(C)c1nc(-c2ccc(F)c(NS(=O)(=O)c3c(F)cccc3F)c2)c(-c2ccnc(Nc3ccc(N4CCOCC4)nc3)n2)s1` [GSK1804250], the “%Inh” value was 18% with TNNI3K; 98% in the test with TRKA; 0% with TRKB; 0% in the test on TRKC; 7% with TRPM6; 15% in the test on TSSK1B. For the same compound, the “%Inh” value in the test with TSSK3 is 24%; in the test with TTK, 52%; with TXK it was 85%; in test [1], 39%.

For the compound `Cc1ccc(NC(=O)c2ccnc(N3CCCCC3)c2)cc1-c1ccc(C(=O)NCC2CC2)cc1` [GW775610], the “%Inh” value with TNNI3K was determined as 13%; in the test with TRKA, 58%; with TRKB, 14%; in the test on TRKC, 0%; in the test with TRPM6, 0%; with TSSK1B, 0%. Also, the “%Inh” value with TSSK3 worked out at 23%; in the test with TTK, 0%; with TXK, 0%; in [1], 19%.

Turning to `O=C1NC(=O)C(c2ccccc2Cl)=C1Nc1cccc(Cl)c1` [SB-342409], the “%Inh” value in the test on TNNI3K turned out to be 98.7%; in the test with TRKA it was 0%; with TRKB it was 0%; in the test with TRKC it was 9%; in the test with TRPM6 it was 13%; in the test on TSSK1B, 100%. The “%Inh” value in the test on TSSK3 is given as 8%; in the test with TTK, 0%; with TXK it was 33%; in [1] it was 12%.

Consider `Fc1cc(Cl)ccc1Nc1ccnc2cc(-c3ccc(CN4CCSCC4)o3)ccc12` [GW560106], for which the “%Inh” value was 10% with TNNI3K; 72% with TRKA; 28% in the test on TRKB; 0% with TRKC; 3% in the test on TRPM6; 0% with TSSK1B. Besides, the “%Inh” value with TSSK3 came to 14%; with TTK it was 13%; with TXK, 82%; in test [1], 19%.

On to `Cc1ccc(NC(=O)c2ccc(Cl)c(Cl)c2)cc1-c1ccc(C(=O)Nc2ccncc2)cc1` [GSK1398460], for which the “%Inh” value in the test with TNNI3K stood at 60%; in the test with TRKA, 0%; in the test with TRKB, 0%; in the test on TRKC it was 0%; in the test with TRPM6, 14%; in the test with TSSK1B it was 20%. For the same compound, the “%Inh” value in the test with TSSK3 is given as 48%; in the test on TTK, 15%; in the test on TXK it was 0%; in test [1] it was 0%.

On to `O=C(Nc1n[nH]c2nc(-c3ccccc3O)ccc12)C1CC1` [SB-711880], for which the “%Inh” value was 0% in the test with TNNI3K; 49% in the test on TRKA; 17% in the test with TRKB; 16% in the test with TRKC; 0% in the test with TRPM6; 0% in the test with TSSK1B. Further, the “%Inh” value in the test with TSSK3 was found to be 0%; in the test on TTK, 18%; in the test on TXK it was 0%; in test [1], 0%.

With `COc1cccc(NC(=O)NCCNc2ccnc(Nc3ccc(F)cc3)n2)c1` [GSK1379879], the “%Inh” value in the test with TNNI3K is 0%; with TRKA, 0%; in the test on TRKB it was 31%; in the test with TRKC, 38%; in the test on TRPM6, 21%; in the test on TSSK1B, 0%. Also, the “%Inh” value amounted to 14% with TSSK3, 0% with TTK, 4% with TXK and 33% in test [1].

The values above are taken from article PMC5540273 (PLoS ONE, 2017).
